# Reference: PubChem BioAssay (Tox21)
# Records with an inconclusive call do not appear. Calls of active or inactive are those of the source. The call rests on the fitted dose curve; in most records, active means well fitted curve in the direction sought with a large enough effect in the repeat runs; inconclusive means weak or mixed curves; inactive means no such curve, though single readings can be large; an effect the other way counts as inactive or inconclusive.
# System: not listed separately
# Test: qHTS assay to identify aromatase inhibitors - cell viability counter screen (AID 743084);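 further: cells stimulated with testosterone during compound exposure; nearly all actives have a fitted effect of over 55% in size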
# Settings: MCF-7 aro ERE viability, CellTiter-Fluor, 24 h; series mostly up to 70.3 µM; activity change, negative = cytotoxicity: at the top concentration
# On the % scale 0 is the no-effect control and ±100 the full control effect; potency means the concentration at half of the fitted maximal effect.
SMILES,"activity change, negative = cytotoxicity",Potency
C=C(C)C(=O)OCCCCCCCCCC,3.07% [at 95 µM] (inactive),–
COC(=O)c1ccccc1OC,0.438% (inactive),–
C=C(C)c1cccc(C(=C)C)c1,15.9% (inactive),–
O=C1CCc2cc(OCCCCc3nnnn3C3CCCCC3)ccc2N1,0.728% (inactive),–
CCCC1CCC(=O)CC1,-7.33% (inactive),–
O=C(Nc1ccc2c(O)c(N=Nc3ccc(N=Nc4ccc(S(=O)(=O)O)cc4)cc3)c(S(=O)(=O)O)cc2c1)c1ccccc1,–,8.63 µM (active)
OC1CCCc2ccccc21 (stereo not given),5.72% [at 95 µM] (inactive),–
CCCCN(CCCC)CC(O)c1cc(Cl)cc2c1-c1ccc(Cl)cc1/C2=C/c1ccc(Cl)cc1 (stereo not given),-16.1% (inactive),–
O=[N+]([O-])c1ccc(F)c(Cl)c1,7.92% (inactive),–
O=C(/C=C/c1ccccc1)OC/C=C/c1ccccc1,15.8% (inactive),–
CCN(CCN)c1cccc(C)c1,–,inactive
CCC(C)n1ncn(-c2ccc(N3CCN(c4ccc(OC[C@H]5CO[C@](Cn6cncn6)(c6ccc(Cl)cc6Cl)O5)cc4)CC3)cc2)c1=O (stereo not given in full),0.688% (inactive),–
CCCCC/C=C\C/C=C\CCCCCCCC(=O)O,–,inactive
CCc1cccc(CC)c1NC(=O)CN(CC(=O)O)CC(=O)O,-1.68% [at 32.5 µM] (inactive),–
CC(C)(C)C1CCC(=O)CC1,8.19% (inactive),–
COc1cc(S(=O)(=O)O)c(C)cc1N=Nc1c(O)ccc2cc(S(=O)(=O)O)ccc12,–,8.63 µM (active)
OC[C@H]1O[C@H](O[C@H]2O[C@H](CO)[C@@H](O)[C@H](O)[C@H]2O)[C@H](O)[C@@H](O)[C@@H]1O,-2.92% [at 95 µM] (inactive),–

# Biological target: Aryl hydrocarbon receptor (Homo sapiens) (UniProt P35869)
# Sequence (P35869 whole entry, looked up): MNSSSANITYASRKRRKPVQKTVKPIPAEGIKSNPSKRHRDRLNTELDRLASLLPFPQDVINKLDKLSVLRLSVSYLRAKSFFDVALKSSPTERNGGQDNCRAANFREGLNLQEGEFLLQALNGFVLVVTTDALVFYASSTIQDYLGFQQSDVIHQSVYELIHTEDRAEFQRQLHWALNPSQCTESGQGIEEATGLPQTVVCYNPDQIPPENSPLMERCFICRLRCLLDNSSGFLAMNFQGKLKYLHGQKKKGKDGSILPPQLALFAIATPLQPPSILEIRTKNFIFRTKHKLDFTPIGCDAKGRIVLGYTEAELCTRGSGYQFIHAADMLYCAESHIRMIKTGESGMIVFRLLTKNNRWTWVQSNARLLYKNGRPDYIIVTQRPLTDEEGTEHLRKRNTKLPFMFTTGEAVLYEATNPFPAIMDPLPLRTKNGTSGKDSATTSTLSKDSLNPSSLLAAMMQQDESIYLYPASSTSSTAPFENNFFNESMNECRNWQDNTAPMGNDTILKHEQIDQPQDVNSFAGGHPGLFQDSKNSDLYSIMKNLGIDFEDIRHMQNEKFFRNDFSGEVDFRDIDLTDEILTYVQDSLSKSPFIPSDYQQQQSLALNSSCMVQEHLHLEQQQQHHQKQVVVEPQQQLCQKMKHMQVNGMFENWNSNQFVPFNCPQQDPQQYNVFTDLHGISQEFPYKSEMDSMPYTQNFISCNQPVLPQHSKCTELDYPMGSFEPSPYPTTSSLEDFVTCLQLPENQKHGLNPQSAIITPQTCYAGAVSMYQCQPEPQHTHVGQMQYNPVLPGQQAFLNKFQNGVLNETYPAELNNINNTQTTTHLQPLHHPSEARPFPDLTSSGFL
# Test: qHTS assay to identify small molecule that activate the aryl hydrocarbon receptor (AhR) signaling pathway (AID 743085); further: nearly all actives have a fitted effect of over 15% in size;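 on activation: HG2L7.5c1 human HepG2 liver cells with stably integrated DRE-driven firefly reporter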
# Settings: HepG2 AhR-luc (HG2L7.5c1), luciferase, 24 h; series mostly up to 70.3 µM; activation: at the top concentration
# In short: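 Cell line HG2L7.5c1 (human hepatoma, 20× DRE-luc). Plated, 5 h 37C, compound/DMSO added, 24 h 37C. CellTiter-Fluor 30 min 37C → fluorescence; then ONE-Glo 30 min RT → luminescence.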
SMILES,activation,Potency
c1ccc(SSc2ccccc2)cc1,2.62% [at 95 µM] (inactive),–
Cl[Si](Cl)(c1ccccc1)c1ccccc1,-1.21% [at 95 µM] (inactive),–
Cc1cc(C(C)(C)C)cc(C)c1CC1=NCCN1,-1.68% [at 32.5 µM] (inactive),–
CC(C)OC(=O)C(O)(CC(=O)O)CC(=O)O,-1.13% (inactive),–
C[C@@H](O)[C@H](N)C(=O)O,-1.26% (inactive),–
OC/C=C/CO,-2.88% (inactive),–
C1CCC(SSC2CCCCC2)CC1,-0.407% (inactive),–
C=Cc1ccccc1C=C,4.89% [at 260 µM] (inactive),–
CCOC(=O)Cn1cccc1-c1nc(-c2ccc(OC)cc2)c(-c2ccc(OC)cc2)s1,-3.09% (inactive),–
CN(C)Cc1ccccc1O,-0.579% (inactive),–
O=[N+]([O-])c1ccc(O)cc1C(F)(F)F,-0.236% (inactive),–
O=C(O)[C@H](O)[C@@H](O)[C@H](O[C@@H]1O[C@H](CO)[C@H](O)[C@H](O)[C@H]1O)[C@H](O)CO,-2.53% [at 32.5 µM] (inactive),–
O=C(O)O,-1.17% [at 8.47 µM] (inactive),–
C[C@H]1NCc2cc(-c3ccc4c(=O)c(C(=O)O)cn(C5CC5)c4c3OC(F)F)ccc21,2.52% (inactive),–
CC(C)(c1cc(Br)c(OCC(Br)CBr)c(Br)c1)c1cc(Br)c(OCC(Br)CBr)c(Br)c1 (stereo not given),-2.3% (inactive),–
O=C(O)c1cccc(C(F)(F)F)c1,-0.303% (inactive),–
CCCCCCOC(=O)C(C)CC (stereo not given),-0.374% (inactive),–
Clc1ccnc(Cl)n1,0.11% [at 95 µM] (inactive),–
CN1CCCCC1CCN1c2ccccc2Sc2ccc(S(C)=O)cc21 (stereo not given),–,inactive

SMILES,activation,Potency
Cc1cc(C(C)(C)C)c(O)c(C)c1Cn1c(=O)n(Cc2c(C)cc(C(C)(C)C)c(O)c2C)c(=O)n(Cc2c(C)cc(C(C)(C)C)c(O)c2C)c1=O,-0.346% (inactive),–
Cc1ccc(-c2ccccc2)cc1,-0.829% (inactive),–
C=C(C)C(=O)OCCCCCCCCCC,-0.316% [at 95 µM] (inactive),–
COC(=O)c1ccccc1OC,1.32% (inactive),–
C=C(C)c1cccc(C(=C)C)c1,-1.58% (inactive),–
O=C1CCc2cc(OCCCCc3nnnn3C3CCCCC3)ccc2N1,1.62% (inactive),–
CCCC1CCC(=O)CC1,8.77% (inactive),–
O=C(Nc1ccc2c(O)c(N=Nc3ccc(N=Nc4ccc(S(=O)(=O)O)cc4)cc3)c(S(=O)(=O)O)cc2c1)c1ccccc1,-0.117% (inactive),–
OC1CCCc2ccccc21 (stereo not given),-0.029% [at 95 µM] (inactive),–
CCCCN(CCCC)CC(O)c1cc(Cl)cc2c1-c1ccc(Cl)cc1/C2=C/c1ccc(Cl)cc1 (stereo not given),–,26.6 µM (active)
O=[N+]([O-])c1ccc(F)c(Cl)c1,-1.31% (inactive),–
O=C(/C=C/c1ccccc1)OC/C=C/c1ccccc1,4.69% (inactive),–
CCN(CCN)c1cccc(C)c1,–,inactive
CCC(C)n1ncn(-c2ccc(N3CCN(c4ccc(OC[C@H]5CO[C@](Cn6cncn6)(c6ccc(Cl)cc6Cl)O5)cc4)CC3)cc2)c1=O (stereo not given in full),-0.293% (inactive),–
CCCCC/C=C\C/C=C\CCCCCCCC(=O)O,–,inactive
CCc1cccc(CC)c1NC(=O)CN(CC(=O)O)CC(=O)O,5.84% [at 32.5 µM] (inactive),–
CC(C)(C)C1CCC(=O)CC1,4.73% (inactive),–
COc1cc(S(=O)(=O)O)c(C)cc1N=Nc1c(O)ccc2cc(S(=O)(=O)O)ccc12,-1.7% (inactive),–
OC[C@H]1O[C@H](O[C@H]2O[C@H](CO)[C@@H](O)[C@H](O)[C@H]2O)[C@H](O)[C@@H](O)[C@@H]1O,-0.16% [at 95 µM] (inactive),–
